Rows were chosen to be rich in hits. Some 19% of all compounds tested hit in one or more screens of this group.
ELG1 DNA repair: qHTS screen for small molecules that inhibit ELG1-dependent DNA repair in human embryonic kidney (HEK293T) cells expressing luciferase-tagged ELG1 | HEK293T ELG1-luciferase reporter, luminescence, 16 h; DNA damage induced by 5-fluorouridine | Potency, µM (doses to about 46.1 µM), for inactives: top-dose activity change, negative = inhibition, usual class: inhibitors | hit rate 2.3% among 330,000 | AID 504467, 2011; note: potency is the fitted concentration of half-maximal effect; nearly all actives have a fitted effect of over 55% in size
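Quantitative HTS, concentration-response format. 2,000 cells/well co-treated with 5-fluorouridine and compound, 16 hr in 5% CO2 at 37 °C; ONE-Glo luminescence read after 30 min.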
HT1080 IDH1KD tx: qHTS for induction of synthetic lethality in tumor cells producing 2HG: qHTS for the HT-1080-IDH1KD cell line; HT-1080 IDH1 knockdown viability, ATP luminescence, 48 h; hit rate 2% among 360,000; Potency, µM (titrated, usually from 46.1 µM), for inactives: at the highest dose activity, negative = toxicity, hits mostly cytotoxic; AID 686971, 2013;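 note: potency is the fitted concentration of half-maximal effect; 0% = DMSO wells and -100% = cell-free medium wells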
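Cytotoxicity counter-line: IDH1KD HT-1080, 48 h, CellTiter-Glo. Curves classed by r2, magnitude and activity.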
DT40 TDP1 CPT: qHTS for Inhibitors of human tyrosyl-DNA phosphodiesterase 1 (TDP1): qHTS in cells in presence of CPT; chicken DT40 Tdp1-/-;hTDP1 cells + 20 nM CPT, ATP luminescence, 48 h; Potency, µM (titrated, usually from 46.2 µM), inactives show top-dose activity change, negative = growth inhibition, actives largely listed as inhibitors; hit rate 12% among 420,000; AID 686979, 2013; note: potency is the fitted concentration of half-maximal effect; nearly all actives have a fitted effect of over 55% in size
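Cell growth measured by CellTiter-Glo luminescence after a minimum 48 h, 37 C compound exposure with 20 nM CPT in Tdp1-knockout DT40 cells stably expressing hTDP1, seeded 400/well; qHTS titration format.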
TDP1 cell noCPT: qHTS for Inhibitors of human tyrosyl-DNA phosphodiesterase 1 (TDP1): qHTS in cells in absence of CPT. Potency, µM (titrated, usually from 46.2 µM), for inactives: at the highest dose activity change, negative = growth inhibition, actives largely listed as inhibitors. hit rate 15% among 420,000. AID 686978, 2013. DT40 Tdp1-/- hTDP1 cells, no CPT, ATP luminescence, 48 h; note: potency is the fitted concentration of half-maximal effect; nearly all actives have a fitted effect of over 55% in size
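Readout: luminescence from CellTiter-Glo after 30 min in the dark at RT. Cells: DT40 Tdp1-/- with stable hTDP1, 400/well. Exposure: compounds alone, ≥48 hr, 37 °C.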
HT1080NT lethal: qHTS for induction of synthetic lethality in tumor cells producing 2HG: qHTS for the HT-1080-NT fibrosarcoma cell line; AID 686970, 2013; Potency, µM (top dose mostly 46.1 µM), inactives show at the highest dose activity, negative = less viability, most hits filed as cytotoxic; HT-1080-NT fibrosarcoma viability, CellTiter-Glo ATP luminescence, 48 h; hit rate 1.6% among 360,000;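 note: NT is the 2HG producing partner of a matched IDH1 knockdown line; potency is the fitted concentration of half-maximal effect; 0% = DMSO-treated cells and -100% = media-only wells without cells; nearly all actives have a fitted effect of over 55% in size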
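Read-out is CellTiter-Glo luminescence after 10 minutes at room temperature, following 48 hours' compound treatment of HT-1080-NT cells (750 cells/well, RPMI, 5% FBS, 37 degrees C).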
IL1B secr inh: qHTS for Inhibitors of Inflammasome Signaling: IL-1-beta AlphaLISA Primary Screen; THP-1 LPS/ATP IL-1B secretion, AlphaLISA, 16 h; active compounds read low; activity change, % at 57.5 µM; hit rate 4.7% among 360,000; in the data active = activity change below about -50%; inconclusive = mostly about -30% to -49%
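Secreted IL-1B measured by AlphaLISA bead assay after 16 h compound exposure of THP-1 cells; compounds (final up to 57.5 uM) added 1 h before LPS (250 ng/mL) and ATP (1.25 mM) stimulation; lower signal means less secretion.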
Active calls of the source: *; u = inconclusive; x = not tested or not shown; [ ] = another dose, or the depositor's remark. Unless noted, calls come from the whole dose curve; as a rule, active = well fitted curve in the direction sought with a large enough effect; inconclusive = small, poorly fitted or top-dose-only effect, or another doubt; inactive = no such curve, though single readings can be large; an effect the other way counts as inactive or inconclusive. Unless noted, % is set by controls: 0 for no effect and ±100 for the full control effect.

SMILES | ELG1 DNA repair | HT1080 IDH1KD tx | DT40 TDP1 CPT | TDP1 cell noCPT | HT1080NT lethal | IL1B secr inh
CC#CCC(C)[C@H](O)/C=C/[C@@H]1[C@H]2C/C(=C/CCCC(=O)O)C[C@H]2C[C@H]1O (stereo not given in full) | x | x | 15% | -2% | x | x
CC(C)Cn1c(SCc2cccc(F)c2)nc2ccsc2c1=O | x | x | 15µM* | 29µM* | x | x
COC(=O)C(OC(=O)c1ccccc1)C(C)Br (stereo not given) | u | 9% | -9% | -2% | 36% | 19
O=C(NCc1cccnc1)/C(=C/c1ccc(-c2cccc(C(F)(F)F)c2)o1)NC(=O)c1ccccc1 | u | -28% | 13µM* | 18µM* | -15% | 8
CCc1nc(SCC(=O)NCCc2ccccc2)c2oc3ccccc3c2n1 | u | 7% | 21µM* | u | 7% | -11
COc1ccc(CCNC(=O)COc2ccc(-c3ccccc3)cc2)cc1OC | -2% | 3% | -20% | -1% | 5% | -1
CCc1ccc(NCCC(=O)c2ccc(Br)cc2)cc1 | 16% | -4% | u | u | 0%[9.24 µM] | -22
Cc1ccc2nc(NC(=O)CSc3nccn3Cc3ccc(Cl)cc3)sc2c1 | x | x | -6% | -7% | x | x
CCOC(=O)[C@]12CCC=C1N(CCC1=CCCCC1)C(=O)[C@H](CC(=O)N1CCCC1)C2 | x | 9% | 23µM* | u | 18% | 26
COc1ccc(C(=O)c2sc(Nc3ccccc3)nc2N)cc1OC | u | u | u | u | u | -98*
O=C(c1cc(-c2ccncc2)nc2ccccc12)N1CCN(c2ccc(N3CCOCC3)nn2)CC1 | -24% | 1% | -13% | -12% | -19% | 0
Cc1ccc(OCC(=O)OCc2cc(=O)n3ccsc3n2)cc1C | x | x | -11% | u | x | x
Cc1c(Cl)cccc1-n1c(SCC(=O)NCc2ccccc2Cl)nnc1-c1ccncc1 | 7% | -28% | 14µM* | u | -8% | -9
CCCOc1ccccc1C1NC(=O)NC(C)=C1C(=O)OCCOCC (stereo not given) | 7% | -2% | -4% | -17% | 0% | -12
COc1cc2cc3c4c(cc(OC)c(OC)c4c2cc1OC)CCN3C | x | x | 11µM* | 12µM* | x | x
COc1ccc2[nH]c(C(=O)O)c(CCNC(=O)/C=C/c3ccc(O)c(OC)c3)c2c1 | u | 10% | -14% | 10% | 24% | 2
COc1ccccc1NCCC(=O)OCC(=O)Nc1ccccc1Cl | 9% | -4% | -12% | -2% | -2% | -12
CN(C)CCCNc1cc(C(C)(C)C)nc2c(-c3ccc(Cl)cc3)cnn12 | u | 12µM* | 13µM* | u | 18µM* | -105*
CCCCCCc1cc2cc(C(=O)Nc3ccccc3)c(=O)oc2cc1O | u | u | 3.3µM* | 3.7µM* | u | -3
COc1ccc(Cl)cc1C(=O)Nc1ccccc1N1CCN(C(=O)C(C)C)CC1 | u | -20% | 29µM* | 18µM* | -19% | u
C=CCn1c(SCC(=O)N2CCN(c3ccccc3)CC2)nc2c([nH]c3ccccc32)c1=O | 0% | 0% | 16µM* | 12µM* | 4% | 4
Cc1ccc(C2OCC(C)([N+](=O)[O-])CO2)cc1 (stereo not given) | x | 8% | 15% | -15% | 11% | -13
Cc1ccc(OCc2nc(C#N)c(N3CCN(Cc4ccccc4)CC3)o2)cc1 | -1% | -27% | 18µM* | u | 2% | -29
CCN(CC)c1ccc(NC(=O)Cn2ncc3c(C)n(Cc4ccccc4F)c(C)c3c2=O)c(C)c1 | 1% | 28% | u | 21µM* | 18% | 21
Cc1ccc(S(=O)(=O)N2CCC(=O)N([C@H](COCc3cccc(Cl)c3)C(C)C)CC2)cc1 | x | 6% | 21µM* | 16µM* | -3% | 11
SMILES | ELG1 DNA repair | HT1080 IDH1KD tx | DT40 TDP1 CPT | TDP1 cell noCPT | HT1080NT lethal | IL1B secr inh
Cc1cc(C)nc(NC(=S)NC(=O)c2ccccc2F)n1 | x | 27% | 18% | -23% | 6% | x
CCOC(=O)C1CCCN(C(=O)c2cccc(Cl)c2)CC1 (stereo not given) | x | 5% | -17% | -11% | 8% | 3
CCOc1ccc(-c2nc(C#N)c(N3CCN(C)CC3)o2)cc1 | -5% | -5% | -23% | -18% | 0% | u
CCOC(=O)N1CCN(C(=O)COC(=O)c2cc(C)ccc2C)CC1 | 3% | 6% | 0% | -12% | 9% | 26
COc1ccc(Cl)cc1C(=O)NNC(=O)c1csc(N2CCOCC2)n1 | 6% | 1% | -30% | u | -1% | -8
Cc1ccc(S(=O)(=O)/C=C/C#N)cc1 | x | x | 1.3µM* | 0.65µM* | x | x
CC(C)C1C(=O)N(Cc2cn(CC3CCCCC3)nn2)CCS(=O)(=O)N1Cc1ccc(-c2ccc(Cl)nc2)cc1 (stereo not given) | x | u | 15µM* | 10µM* | u | u
COc1ccc(N/C=C/C(=O)c2cc(OC)c(OC)c(OC)c2)cc1 | u | 1.3µM* | 1µM* | 1µM* | 1.2µM* | 62
O=C1[C@H]2[C@@H](c3ccc(C(F)(F)F)cc3)N[C@]3(CCCN(CC4CCCCC4)C3=O)[C@H]2C(=O)N1Cc1ccccc1 | x | u | 23µM* | 23µM* | u | -29
C/C(=N/NC(=O)c1ccncc1)c1ccc(NC(=O)c2ccccc2)cc1 | u | 14% | -23% | -23% | 11% | -6
CC(=O)c1ccc(NC(=O)c2ccc(-c3nc(COc4ccc(C)cc4)c(C)o3)cc2)cc1 | x | x | -5% | -8% | x | x
COc1ccc(/C=C/C(=O)NC(C)(C)C)cc1S(=O)(=O)N1CCOCC1 | 0% | -2% | -13% | -7% | 1% | 14
CCOC(=O)C1=C(COc2ccc(C)cc2)NC(=O)NC1c1cc(C)ccc1C (stereo not given) | u | 10% | 23µM* | 12µM* | 12% | 19
Cc1ccc2ncnc(Nc3cccc([N+](=O)[O-])c3)c2c1 | u | 4% | 23µM* | u | 11% | -5
O=c1c(-c2ccccc2)nc2cnc(N3CCOCC3)nc2n1Cc1ccc(F)cc1 | x | x | -15% | -2% | x | x

Source: PubChem
